We go through nine molecules from PubChem BioAssay (NCI).

Assay in all cases: NCI-60 one-dose screen, 48 h (100 = growth as untreated, 0 = no growth, -100 = all killed)
Assay [1] relates to SR leukemia. Conditions: 10 µM unless noted.
In assay [2] the test system is RPMI-8226 leukemia. The settings on record: 10 µM unless noted.
The test system of assay [3] is OVCAR-8 ovarian. Conditions: 10 µM unless noted.
For assay [4], the system named is OVCAR-5 ovarian. Conditions: 10 µM unless noted.
In assay [5] the test system is OVCAR-4 ovarian. Conditions: 10 µM.
Assay [6] deals with SK-OV-3 ovarian. The settings on record: 10 µM unless noted.
The subject of assay [7] is IGROV1 ovarian. Conditions: 10 µM unless noted.
Assay [8] relates to OVCAR-3 ovarian. Conditions: 10 µM unless noted.
The test system of assay [9] is NCI/ADR-RES ovarian. The settings on record: 10 µM unless noted.
In assay [10] the test system is T-47D breast. The settings on record: 10 µM unless noted.
In assay [11] the test system is BT-549 breast. Conditions: 10 µM unless noted.
The subject of assay [12] is MDA-MB-435 melanoma. The settings on record: 10 µM unless noted.
In assay [13] the test system is SW-620 colon. Conditions: 10 µM unless noted.
Assay [14] concerns MCF7 breast. Conditions: 10 µM unless noted.
The subject of assay [15] is HCT-116 colon. Conditions: 10 µM unless noted.
Assay [16] relates to HCC-2998 colon. The settings on record: 10 µM unless noted.
The test system of assay [17] is KM12 colon. The settings on record: 10 µM unless noted.
Assay [18] deals with HS 578T breast. The settings on record: 10 µM unless noted.

The panel holds about 83,000 compounds, 20% with a hit somewhere; the sample as a whole holds those more often.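 In brief: 96-well plates, 48 h treatment, single concentration, percent growth endpoint.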 Values without a mark were called inactive. Calls of active or inactive are those of the source. The calls were made as follows: active = growth percent below 10; inactive = the rest.

Consider `CCOC(=O)C1=C(C(=O)c2ccc(Br)cc2)C(c2ccc(Br)cc2)NC(=S)N1` (stereo unspecified), for which the growth in assay [1] was 108%; in assay [2], 111%; in assay [3], 97.8%; in [4], 108%; in [5], 107%; in assay [6], 110%. Also, the growth in assay [7] is 92%; in assay [8] it was 105%; in [9], 103%; in [10], 94.5%; in [11], 101%; in assay [12], 107%. Also, the growth was 101% in [13]; 102% in assay [14]; 89.8% in assay [15]; 106% in assay [16]; 97.5% in [17].

Turning to `O=C(NCCCNC(=O)OCc1ccc2cccc(O)c2n1)OCc1ccc2cccc(O)c2n1`, the growth in assay [1] was 12.1%; in [2], 18.4%; in assay [3] it was 23%; in [4], 59.9%; in assay [5], 39.2%; in assay [6] it was 76.6%. In addition, the growth in [7] is 24.1%; in assay [8], 14.8%; in assay [18] it was 57.2%; in [10], 49.1%; in assay [12], 18.5%; in assay [13], 4.75% (active). For the same molecule, the growth in assay [14] is 19.3%; in assay [15], -46.3% (active); in [16] it was 85.1%; in [17] it was 53.3%.

Turning to `C=CCCCCCCCCC(=O)OC(C)C`, the growth in assay [1] is 89%; in assay [2], 99.7%; in [3], 104%; in assay [4], 99.2%; in assay [5], 112%; in assay [6] it was 102%. Besides, the growth was 109% in assay [7]; 105% in assay [8]; 93.9% in assay [18]; 102% in [9]; 108% in assay [11]; 111% in [12]. Moreover, the growth in assay [13] is 96.5%; in [14], 98.2%; in [15], 97.7%; in [16] it was 112%; in assay [17], 95.3%.

Turning to `COc1cc(C)cc2oc3oc(=N)c(C(=O)c4ccccc4)cc3c(=O)c12`, the growth is 94.5% in assay [1]; 116% in assay [2]; 105% in [3]; 95.2% in [4]; 105% in assay [5]; 120% in assay [6]. Besides, the growth is 93.9% in [7]; 101% in assay [8]; 106% in assay [9]; 103% in assay [10]; 97.3% in assay [11]; 102% in assay [12]. In addition, the growth is 104% in [13]; 96.2% in [14]; 93.9% in [15]; 108% in assay [16]; 104% in assay [17].

Consider `CCCCN(CCCC)CC(O)c1ccc(OCc2ccccc2)c2ccccc12` (stereo unspecified), for which the growth in [1] was 9.33% (active); in assay [2] it was 77.3%; in assay [3], 89.6%; in assay [4], 98.4%; in assay [5], 93.3%; in [6], 92.4%. Besides, the growth in [7] is 61.8%; in assay [8], 69.2%; in [9], 77.7%; in assay [10], 87.5%; in [11] it was 111%; in assay [12], 51.2%. Also, the growth in assay [13] was 72.6%; in [14] it was 95.7%; in [15], 53.5%; in assay [16], 70%; in [17] it was 74.2%.

For the molecule `CCN(CC)CCCCCCNc1cccc2cc(Br)cnc12`, the growth is 28.4% in assay [1]; 68% in assay [2]; 80.2% in assay [3]; 117% in assay [4]; 87.5% in assay [5]; 111% in [6]. In addition, the growth is 60% in [7]; 84.2% in [8]; 79.9% in [9]; 112% in assay [10]; 80.8% in assay [11]; 31.5% in assay [12]. The growth is 56.5% in assay [13]; 109% in [14]; 72.2% in [15]; 88.3% in assay [16]; 65.7% in [17].

As to `O=C1/C(=C/c2cccc(OCc3ccccc3)c2)Oc2cc(OCCN3CCCCC3)ccc21`, the growth is -20.5% (active) in [1]; 20.8% in assay [2]; 92% in assay [3]; 81.4% in assay [4]; 86.2% in assay [5]; 121% in [6]. The growth in assay [7] was 71.5%; in assay [8], 86.3%; in assay [9], 82.7%; in assay [10], 89.9%; in assay [11], 75.6%; in assay [12] it was 85.4%. Besides, the growth is 67.3% in [13]; 50.7% in assay [14]; 52.8% in assay [15]; 93.3% in [16]; 67.9% in assay [17].

Turning to `CCN(CC)CCCOc1ccc2c(c1)O/C(=C\c1cccc(OC)c1)C2=O`, the growth is 63.3% in assay [1]; 96.2% in assay [2]; 90.8% in assay [3]; 95.7% in assay [4]; 94.2% in assay [5]; 115% in [6]. The growth was 97.7% in assay [7]; 91.2% in assay [8]; 94.8% in [9]; 87.6% in assay [10]; 78.4% in assay [11]; 91.9% in [12]. The growth in assay [13] is 73.9%; in assay [14], 72.8%; in [15], 51.8%; in assay [16], 86.7%; in assay [17] it was 93.2%.

`COc1ccc(C(=O)CSc2nnc(-c3cc(-c4ccccc4)nc4ccccc34)o2)cc1`: the growth in assay [1] was 96.3%; in assay [2] it was 121%; in [3], 103%; in [4], 105%; in assay [5], 107%; in assay [6] it was 119%. The growth in assay [7] was 102%; in assay [8], 109%; in assay [9] it was 103%; in [10] it was 108%; in assay [11], 105%; in assay [12], 106%. The growth is 107% in [13], 103% in assay [14], 118% in assay [16] and 105% in assay [17].
